# High-throughput results deposited in PubChem by National Center for Advancing Translational Sciences (NCATS).
# Only some compounds are listed: those with a hit (about 12% of all), similar ones and a draw of the others.
# G9a block: qHTS Assay for Inhibitors of Histone Lysine Methyltransferase G9a; Histone-lysine N-methyltransferase EHMT2 (Homo sapiens), Q96KQ7; G9a H3K9 monomethylation, AlphaScreen, 2 h; 350,000 tested, 8.8% active; Potency, µM (series often up to 102 µM), actives largely listed as inhibitors; also: nearly all actives have a fitted effect of over 75% in size
#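 Readings reflect AlphaScreen signal from monomethyl-H3K9 antibody detection. HMT at 20 nM; substrate b-H3K9 500 nM; cofactor SAM 20 uM; 2 h RT reaction; compounds tested as titrations in qHTS with 15 min preincubation.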
# Sfp inh: qHTS Assay for Inhibitors of Bacillus subtilis Sfp phosphopantetheinyl transferase (PPTase); AID 1490, 2009; 310,000 tested, 3.5% active; Potency, µM, hits mostly inhibitors; 4'-phosphopantetheinyl transferase ffp (Bacillus subtilis), Q9F4F7; Biochemical Sfp PPTase activity, qHTS;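 also: the enzyme is Sfp with the accession as filed and its product quenches rhodamine fluorescence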
#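 Buffer: 50 mM Hepes-Na pH 7.6, 10 mM MgCl2, 0.01% Nonidet P-40, 0.01% BSA. Enzyme 15 nM, pre-exposed to compound 15 min; substrates then added and fluorescence change tracked over 30 min.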
# L3MBTL1 inh: qHTS Assay for the Inhibitors of L3MBTL1. Lethal(3)malignant brain tumor-like protein 1 (Homo sapiens), Q9Y468. AlphaScreen L3MBTL1–H3K9me1 peptide binding. Potency, µM (titrated, usually from 57.1 µM), actives largely listed as inhibitors. 230,000 tested, 0.66% active; also: nearly all actives have a fitted effect of over 60% in size
#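 Displacement of a biotinylated histone H3(1-15) peptide monomethylated at Lys9 (75 nM) from L3MBTL1 (50 nM) was measured by AlphaScreen after a 30 min room-temperature compound incubation; cefsulodin titration served as intraplate control.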
# JMJD2A Tudor: qHTS Assay for Inhibitors of JMJD2A-Tudor Domain; Potency, µM (top dose mostly 114 µM), actives largely listed as inhibitors; 390,000 tested, 4.4% active; AlphaScreen JMJD2A-Tudor / H3K4me3 peptide binding; also: nearly all actives have a fitted effect of over 50% in size
# HP1b chromo inh: HTS for Inhibitors of HP1-beta Chromodomain Interactions with Methylated Histone Tails; Chromobox protein homolog 1 (Homo sapiens), P83916; AlphaScreen HP1-beta / biotin-H3K9me3 peptide binding; Potency, µM (top dose mostly 114 µM), actives largely listed as inhibitors; 390,000 tested, 0.56% active; also: nearly all actives have a fitted effect of over 70% in size
#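 HP1-beta protein (50 nM final) preincubated 30 min at room temperature with biotinylated H3(1-18)K9me3 peptide (50 nM) in PBS pH 7.4, 0.01% Tween-20, then compound added for 30 min. AlphaScreen streptavidin donor/nickel chelate acceptor beads (10 ug/mL final), 30 min dark, luminescence read.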
# BAZ2B block: qHTS Assay for Inhibitors of BAZ2B; 360,000 tested, 4.4% active; Bromodomain adjacent to zinc finger domain protein 2B (Homo sapiens), Q9UIF8; AlphaScreen BAZ2B-H3K14Ac peptide displacement; Potency, µM (top dose mostly 114 µM), most hits filed as inhibitors; also: nearly all actives have a fitted effect of over 60% in size
#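 Multi-concentration screen (max 110 uM) measuring displacement of acetylated histone H3 peptide from BAZ2B by AlphaScreen, using 50 nM protein, 50 nM peptide and 10 ug/mL streptavidin donor plus Ni-chelate acceptor beads.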
# Hits are given with their value; . = inactive; ? = inconclusive; / = no result given; [ ] = another dose, or the depositor's remark. Calls follow the shape of the dose curve; as a rule, active = well fitted curve in the direction sought with a large enough effect; inconclusive = small, poorly fitted or top-dose-only effect, or another doubt; inactive = no such curve, though single readings can be large; an effect the other way counts as inactive or inconclusive.
SMILES,G9a block,Sfp inh,L3MBTL1 inh,JMJD2A Tudor,HP1b chromo inh,BAZ2B block
Nc1ccccc1C(=O)N=Nc1[nH]c(N)c2ccccc12,.,.,?,79µM,.,35µM
CCCn1nnnc1NC(=O)c1cccs1,35.5µM,.,.,?,?,?
O=S(=O)(c1ccc(F)cc1)N(CC(O)Cn1c2ccccc2c2ccccc21)c1ccccc1 (stereo unspecified),.,/,/,.,.,.
COc1ccc(C(c2nnnn2CCc2ccccc2)N2CCN(C3CCCC3)CC2)cc1 (stereo unspecified),79µM,.,.,.,.,.
CC(C)(C)c1ccc(C(=O)NCC(c2cccnc2)N2CCc3ccccc3C2)cc1 (stereo unspecified),?,/,/,?,?,3.16µM
CC(C)(NC(=O)c1ccccc1)c1nc2ccccc2s1,.[2.33 µM],/,.,79.4µM,?,.
Cc1ccccc1NC(=O)CSc1ccc(-c2cccs2)nn1,.,/,/,.,.,.
CCC1Sc2ccc(S(=O)(=O)N3CCN(c4ccccc4)CC3)cc2NC1=O (stereo unspecified),18µM,.,/,13µM,.,.
COc1cc(OC)cc(C(=O)NC2CCSC2=O)c1 (stereo unspecified),.,.,.,.,.,/
O=C(Nc1ccc(Br)cc1)c1cccc(S(=O)(=O)N2CCc3ccccc32)c1,.,/,/,.,.,.
CCOc1ccccc1NC(=O)CN(CCc1ccccc1)S(=O)(=O)c1ccc(C)cc1,.,/,/,.,.,.
COc1ccc(-n2cc(-c3ccccc3)c3c(NN4CCOCC4)ncnc32)cc1,50µM,.,/,?,?,?
Cc1ccccc1-c1nc(Nc2ccncc2)c2ccccc2n1,.[0.501 µM],.,/,/,/,/
COc1ccc(NC(C)C(=O)N/N=C/c2c(O)ccc3ccccc23)cc1 (stereo unspecified),45µM,.,/,.,.,.
CCCNC(=O)c1c(NC(=O)c2ccccc2)sc2c1CCC(C(C)(C)C)C2 (stereo unspecified),.,/,/,.,.,.
CCOC(=O)COc1ccc2c(=O)cc(-c3ccccc3)oc2c1,/,.,.,.,.,.
O=C(O)c1cc(-c2cccs2)nn1-c1ccc(F)cc1,45µM,.,?,.,.,?
Cc1ccccc1CNC(=O)c1cccc(NC(=O)N2CCSc3ncccc32)c1,.,/,/,.,.,.
C/C(=N\Nc1ncc(Cl)cc1Cl)c1ccc2c(c1)OCO2,.,79µM,.,.,.,.
O=C(Nc1ccccc1C(=O)NC(Cc1ccc(O)cc1)C(=O)O)c1ccccc1 (stereo unspecified),44.7µM,.,.,.,.,.
COc1ccccc1Nc1nc(-c2cccc([N+](=O)[O-])c2)nc2ccccc12,.[0.501 µM],79.4µM,.,?,.,?
CC(C)C1C(=O)Nc2ccc(S(=O)(=O)NCCc3ccc(Cl)cc3)cc21 (stereo unspecified),.,/,/,.,.,.
Cc1ccc2c(c1)cc(C(=O)Nc1ccccc1C)n2C,.,/,/,.,.,.
Cc1ccc(NC(=O)Cc2ccc(-n3c(C)nc4cccnc43)cc2)c(Cl)c1,.,/,/,.,.,.
COc1cccc(NC(=O)C2C3C=CC4(O3)C2C(=O)N(CCCN2CCC(C)CC2)C4C(=O)NC2CCCCC2)c1 (stereo unspecified),45µM,.,/,.,.,.
SMILES,G9a block,Sfp inh,L3MBTL1 inh,JMJD2A Tudor,HP1b chromo inh,BAZ2B block
Cc1ccc2nc(/C(C#N)=C/c3ccc(-c4cccc([N+](=O)[O-])c4)o3)[nH]c2c1,7.94µM,.,.,?,.,?
COC(=O)c1c(NC(=O)CC2Nc3cc(C)c(C)cc3NC2=O)sc(C)c1C (stereo unspecified),20µM,56µM,.,.,.,.
Cc1ccc(/C=N/n2c(-c3ccc(Cl)cc3)n[nH]c2=S)s1,?,.,/,?,.,.
c1ccc(-c2onc(-c3ccco3)c2-c2ccc3[nH]ccc3c2)cc1,40µM,.,?,?,.,?
CC1(OC(=O)C2CCCC2)C(=O)C=C2C=C(c3ccsc3)N(c3cccc(C#N)c3)C=C2C1=O (stereo unspecified),/,.,/,/,/,/
COc1ccccc1CNC(=O)C(=O)Nc1nccs1,?,.,.,?,.,.
